This assay deals with AMP-activated protein kinase, AMPK (Homo sapiens) (UniProt P54646+O43741+P54619+Q9UGJ0+Q9Y478+Q13131+Q9UGI9). Description: AMP-dependent Kinase enzyme assay. An in vitro enzyme assay that detects ADP turnover that is directly proportional to AMPK activity. This uses naive AMPK that is activated during the assay with MK-8722. In kind it is functional. On the set-up: scale not given: direction of the effect not stated beside the values. Conditions: 30 µM.
As to `CC(c1ccco1)N(C)Cc1nc2c(cnn2C)c(=O)[nH]1` (stereo not given), the Percent Effect was -5.7%.

As to `CCn1nc(C)c2nnn(CC(=O)Nc3cccc(Cl)c3)c(=O)c21`, the Percent Effect came out at 1.25%. For `CCCC(=O)NCc1cc(Br)c(OC)c(OC)c1` the value was -3.19%; for `CC(=O)N(C)CC(=O)Nc1cccc(N2CCN(CC3CC3)CC2)c1`, -9.55%.

As to `CS(=O)(=O)N1CC[C@H]2[C@H](C[C@@H](Cn3cncn3)N2CC2CC2)C1`, the Percent Effect is 9.89%. To `COc1ccnc(N2CCN(C(=O)CN3CCCC3=O)CC2)n1` belongs -5.08%; to `Cc1cc(C)n(CC2CCCCN2Cc2cscn2)n1` (stereo not given), -3.15%. Regarding `O=C(CC1CCCC1)N1CCCC(c2n[nH]c3nccnc23)C1` (stereo not given), the Percent Effect amounted to 20.4%. For `CCc1ccc(CN2CC[C@H]3C[C@H](c4nnc(C)[nH]4)O[C@@H]3C2)o1` the value was -2.87%; for `CN(C)CCNC(=O)c1cc(-c2cnc(N3CCCC3)nc2)cn1C`, 9.86%. With `Cc1cnn(CCNCc2ccccc2C#N)c1`, the Percent Effect is -2.49%. For `Cc1ccc(CN2CCC3(C2)C(=O)N(CC(C)C)c2ccccc23)s1` (stereo not given) the value was -0.146%. To `NC(=O)Nc1cccc(Oc2ccccn2)c1` belongs 11.3%; to `CC(CNC(=O)Nc1cn[nH]c1)N1CCc2ccccc2C1` (stereo not given), -4.05%; to `O=C(CCc1ccc(Br)cc1F)NS(=O)(=O)c1ccc2c(c1)OCCO2`, 13.3%. To `CC(NC(N)=O)C(=O)N1CCCN(Cc2nccn2C(C)C)CC1` (stereo not given) belongs 7.49%; to `CN1Cc2c(C(=O)Nc3cccnc3)ncn2-c2ccccc2S1(=O)=O`, -2.46%. In the case of `CN(C(=O)NCCCN1CCCC1)C1CCN(c2ccccc2)C1=O` (stereo not given), the Percent Effect turned out to be 2.15%. In the case of `CCSCCC(=O)Nc1ncn(Cc2cccnc2)n1`, the Percent Effect is -3.63%. To `CNC(=O)[C@@]12CCO[C@@H]1CCN(S(=O)(=O)c1cccc(C)c1)C2` belongs 2.22%.
